Data taken from PubChem BioAssay (NCI).
This is part of a sample that, as a whole, favours compounds with a hit. Of some 83,000 tested, about 20% had one in any assay.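 Plates (96-well) were seeded with cells, treated with compound at one concentration, and incubated for 48 hours before percent growth was determined.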 Active and inactive are the calls of the source. Rule for the calls: active = growth percent below 10; inactive = the rest.

How the values were obtained:
Experiment in all cases: NCI-60 one-dose screen, 48 h (100 = growth as untreated, 0 = no growth, -100 = all killed)
Settings in all cases: 10 µM unless noted
T-47D breast = tested on: T-47D breast
MDA-MB-435 melanoma = tested on: MDA-MB-435 melanoma
SW-620 colon = tested on: SW-620 colon
MCF7 breast = tested on: MCF7 breast
HCT-116 colon = tested on: HCT-116 colon
HCC-2998 colon = tested on: HCC-2998 colon
KM12 colon = tested on: KM12 colon
BT-549 breast = tested on: BT-549 breast

Measured: growth

c1ccc2c(c1)Oc1cccnc1-n1nccc1-2
inactive: T-47D breast 105% | MDA-MB-435 melanoma 107% | SW-620 colon 102% | MCF7 breast 98.6% | HCT-116 colon 104% | HCC-2998 colon 110% | KM12 colon 100%

c1ccc2nc(Cn3cc[n+](Cc4ccc5ccccc5n4)c3)ccc2c1
inactive: T-47D breast 29.8% | MDA-MB-435 melanoma 52.8% | SW-620 colon 77.8% | HCC-2998 colon 57.8% | KM12 colon 48%

Cc1ccc2c(c1)Nc1ccc(C)cc1C2(C)C
inactive: T-47D breast 80.6% | MDA-MB-435 melanoma 98.3% | SW-620 colon 103% | MCF7 breast 86.9% | HCT-116 colon 89.3% | HCC-2998 colon 104% | KM12 colon 110%

O=[N+]([O-])c1cccc2cc(S(=O)(=O)O)ccc12
inactive: T-47D breast 98.9% | MDA-MB-435 melanoma 110% | MCF7 breast 97.2% | HCT-116 colon 97.6% | HCC-2998 colon 100% | KM12 colon 108%

COCCNC(C(=O)c1ccccc1)c1ccccc1 (stereo not given)
inactive: T-47D breast 92.1% | MDA-MB-435 melanoma 103% | SW-620 colon 101% | MCF7 breast 95.3% | HCT-116 colon 99.9% | HCC-2998 colon 107% | KM12 colon 104%

NN=C(c1ccc(Cl)cc1)c1ccc(Cl)cc1
inactive: T-47D breast 108% | MDA-MB-435 melanoma 97.1% | SW-620 colon 101% | MCF7 breast 99.6% | HCT-116 colon 98.4% | HCC-2998 colon 96% | KM12 colon 92.9%

N#CC(C#N)=C(C#N)c1c[nH]c2ccccc12
inactive: T-47D breast 60.8% | MDA-MB-435 melanoma 95.6% | MCF7 breast 74.7% | HCT-116 colon 85.4% | HCC-2998 colon 106% | KM12 colon 102%

C#C[C@H](O)/C=C/CCCCCCC#C[C@H](O)CC[C@@H](O)C#CCCCCCC/C=C/[C@@H](O)C#C
inactive: T-47D breast 76% | MDA-MB-435 melanoma 92.5% | MCF7 breast 68.5% | HCT-116 colon 57.3% | HCC-2998 colon 95.2% | KM12 colon 93.2%

O=C(Nc1ccc(-n2ccc3c(NC(=O)c4ccccc4)ncnc32)cc1)Nc1ccc(Cl)c(C(F)(F)F)c1
inactive: T-47D breast 12% | SW-620 colon 12.6% | HCC-2998 colon 30.8%
active: MDA-MB-435 melanoma 7.71% | MCF7 breast -51.3% | HCT-116 colon -77.6% | KM12 colon -25.4%

CCOC(=O)c1cnc2c(OC)ccc(OC)c2c1Cl
inactive: T-47D breast 116% | MDA-MB-435 melanoma 104% | SW-620 colon 107% | MCF7 breast 108% | HCT-116 colon 108% | HCC-2998 colon 117% | KM12 colon 101%

COc1ccc(Cl)cc1NC(=O)c1cc2c([nH]1)-c1nc(NC(=O)C(C)(C)C)sc1CC2
inactive: T-47D breast 71.3% | MDA-MB-435 melanoma 91% | MCF7 breast 52.1% | HCT-116 colon 12.4% | HCC-2998 colon 96.5% | KM12 colon 83.2%

CCN1CCN(Cc2ccc(NC(=O)Nc3cccc(-n4ccc5c(NC(=O)c6ccccc6)nccc54)c3)cc2C(F)(F)F)CC1
inactive: T-47D breast 74.7% | MCF7 breast 31.4% | HCT-116 colon 75.8% | HCC-2998 colon 102% | KM12 colon 53.1%
active: MDA-MB-435 melanoma 9.58%

O=C(Nc1cccc(-n2ccc3c(NC(=O)c4ccccc4)nccc32)c1)c1cccc(C(F)(F)F)c1
inactive: T-47D breast 55.8% | SW-620 colon 20.2% | MCF7 breast 19% | HCC-2998 colon 31.8%
active: MDA-MB-435 melanoma 1.38% | HCT-116 colon 1.3% | KM12 colon -3.3%

CC(C)Cn1cnc2c3ccccc3nc(NCn3nc(-c4cc(Cl)cc(Cl)c4Cl)oc3=S)c21
inactive: T-47D breast 94.4% | MDA-MB-435 melanoma 91.4% | SW-620 colon 117% | MCF7 breast 96.2% | HCT-116 colon 79.3% | HCC-2998 colon 97.4% | KM12 colon 99.7%

CNC(=O)NN
inactive: T-47D breast 92.3% | MDA-MB-435 melanoma 102% | SW-620 colon 93.7% | MCF7 breast 98.1% | HCT-116 colon 93.6% | HCC-2998 colon 101% | KM12 colon 101%

CCOC(=O)C1CN(Cc2ccccc2)C(=O)C1=O (stereo not given)
inactive: T-47D breast 104% | MDA-MB-435 melanoma 98.6% | MCF7 breast 100% | HCT-116 colon 92.9% | HCC-2998 colon 118% | KM12 colon 108%

O=C(O)c1ccccc1C(=O)c1ccc(I)cc1
inactive: T-47D breast 83.1% | MDA-MB-435 melanoma 107% | SW-620 colon 97.4% | MCF7 breast 92.1% | HCT-116 colon 99.9% | HCC-2998 colon 102% | KM12 colon 106%

CCCCCCCCCCCC(=O)OCCNC(=O)C[n+]1ccccc1
inactive: T-47D breast 95.3% | SW-620 colon 116% | MCF7 breast 97.9% | HCT-116 colon 103% | HCC-2998 colon 111% | KM12 colon 110%

COc1cc2ncn3c(=O)c4c5c(sc4nc3c2cc1OC)CCCCC5
inactive: T-47D breast 84.7% | MDA-MB-435 melanoma 109% | SW-620 colon 101% | MCF7 breast 86.8% | HCT-116 colon 97.4% | HCC-2998 colon 106% | KM12 colon 99.2%

Nc1nc(Cl)c2c(C(F)(F)F)cn(CC3CCNCC3)c2n1
inactive: T-47D breast 104% | MDA-MB-435 melanoma 76.5% | SW-620 colon 22.4% | MCF7 breast 103% | HCT-116 colon 48.3% | HCC-2998 colon 78.9% | KM12 colon 101%

O=C(O)c1cccc(S(=O)(=O)c2ccccc2)c1
inactive: BT-549 breast 107% | MDA-MB-435 melanoma 94.2% | MCF7 breast 90.4% | HCT-116 colon 109% | HCC-2998 colon 104% | KM12 colon 97.4%

COc1ccc(Cl)cc1NC(=O)c1cc2c([nH]1)-c1nc(NC(=O)C(C)C)sc1CC2
inactive: T-47D breast 82.7% | MDA-MB-435 melanoma 114% | SW-620 colon 101% | MCF7 breast 82.6% | HCT-116 colon 80% | HCC-2998 colon 101% | KM12 colon 94.6%

CCOC(=O)n1cnc2c(Cl)ncnc21
inactive: T-47D breast 100% | MDA-MB-435 melanoma 111% | SW-620 colon 108% | MCF7 breast 95.2% | HCT-116 colon 101% | KM12 colon 107%
active: HCC-2998 colon 2.2%

CC(=O)N[C@@H](CNC(=O)c1cc(NC(=O)c2cc(NC(=O)c3cc(NC(=O)c4nccn4C)cn3C)cn2C)cn1C)CC(=O)Nc1cn(C)c(C(=O)Nc2cc(C(=O)Nc3cc(C(=O)Nc4cc(C(=O)NCCCN(C)CCCNC(=O)c5cccc(C(=O)O)c5)n(C)c4)n(C)c3)n(C)c2)n1
inactive: T-47D breast 41.5% | MDA-MB-435 melanoma 95.5% | SW-620 colon 90.9% | MCF7 breast 77.8% | HCT-116 colon 43.9% | HCC-2998 colon 106% | KM12 colon 42.6%

CC(=O)Nc1ccc([I+]c2ccc([N+](=O)[O-])cc2)cc1
inactive: T-47D breast 68.1% | MDA-MB-435 melanoma 109% | SW-620 colon 95.1% | MCF7 breast 94.8% | HCT-116 colon 81% | HCC-2998 colon 106% | KM12 colon 104%

O=C(CSc1nnc(-c2cc3c([nH]c4ccccc43)c(-c3cccc(O)c3)n2)n1-c1ccccc1)c1ccccc1
active: MDA-MB-435 melanoma -33.3%
inactive: T-47D breast 53% | SW-620 colon 50% | MCF7 breast 13.7% | HCT-116 colon 29.7% | HCC-2998 colon 96% | KM12 colon 60.1%

O=C(Nc1ccc(-n2ccc3c(NC(=O)c4ccccc4)nccc32)cc1)c1ccc(Cl)c(C(F)(F)F)c1
active: SW-620 colon -45.8% | MCF7 breast -62.6% | HCT-116 colon -92.4% | KM12 colon -3.15%
inactive: T-47D breast 62.3% | MDA-MB-435 melanoma 11.6% | HCC-2998 colon 19.7%

O=C(Cn1c2ccccc2c2ccncc21)N/N=C/c1c[nH]c2ccccc12
inactive: T-47D breast 90.2% | MDA-MB-435 melanoma 33.8% | SW-620 colon 34.3% | MCF7 breast 37.8% | HCC-2998 colon 87.5% | KM12 colon 60.5%
active: HCT-116 colon 4.33%

c1ccc(CNCCN(CCNCc2ccccn2)Cc2ccc3ccccc3c2)nc1
inactive: MDA-MB-435 melanoma 11.4% | SW-620 colon 13% | KM12 colon 12.5%
active: T-47D breast -4.67% | MCF7 breast 3.36% | HCT-116 colon -9.29% | HCC-2998 colon -18.3%

COc1cccc(/C=N/C(=S)NC2(C)C3CCC(C3)C2(C)C)c1O (stereo not given)
inactive: T-47D breast 56.5% | MDA-MB-435 melanoma 89.8% | SW-620 colon 78.9% | MCF7 breast 47.8% | HCT-116 colon 53.4% | HCC-2998 colon 108% | KM12 colon 87.8%
